In PubChem BioAssay AID1159580 (chemical genetic matrix, 2015):
Among all 5,500 compounds or so, about 2,000 (36%) were called active. Not shown: some 18% with an inconclusive outcome. Rule as the data show it: active = normalized growth mostly below about 0.91 (no sharp cut-off); inconclusive = no clear call, values can overlap the other calls; inactive = mostly above about 0.92. The list shows a part of the results.

Experiment: chemical genetic growth profiling, strain panel (AID 1159580);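 also: tested at 20 µM; growth read once vehicle control cultures reached saturation at 30 °C; 1 = growth at the plate median or of vehicle wells; lower values mean less growth of the strain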
Details: growth OD
[1] = S. cerevisiae deletion strains, locus YAL013W, strain DEP1, stronger effect = lower value
[2] = S. cerevisiae deletion strains, locus YDR150W, strain NUM1, stronger effect = lower value
[3] = S. cerevisiae deletion strains, locus YGR078C, strain PAC10, stronger effect = lower value
[4] = S. cerevisiae deletion strains, locus YJR075W, strain HOC1, stronger effect = lower value
[5] = S. cerevisiae deletion strains, locus YMR307W, strain GAS1, stronger effect = lower value
[6] = S. cerevisiae deletion strains, locus YNL128W, strain TEP1, stronger effect = lower value
[7] = S. cerevisiae deletion strains, locus YNL153C, strain GIM3, stronger effect = lower value
[8] = S. cerevisiae deletion strains, locus YNL322C, strain KRE1, stronger effect = lower value
[9] = S. cerevisiae deletion strains, locus YPL055C, strain LGE1, stronger effect = lower value
[10] = S. cerevisiae deletion strains, locus YPL241C, strain CIN2, stronger effect = lower value

Measured: normalized growth

NC(=S)NCCCC(N)C(=O)O (centres undefined)
inactive: [1] 1.01 | S. cerevisiae deletion strains, locus YAL040C, strain CLN3, stronger effect = lower value 1 | S. cerevisiae deletion strains, locus YCL061C, strain MRC1 (second series), stronger effect = lower value 1.01 | [2] 1.01 | S. cerevisiae deletion strains, locus YDR363W, strain ESC2, stronger effect = lower value 1.02 | S. cerevisiae deletion strains, locus YER002W, strain NOP16, stronger effect = lower value 1.02 | [3] 1.01 | [4] 1.02 | [5] 1.01 | [6] 1.03 | [7] 1.01 | S. cerevisiae deletion strains, locus YNL175C, strain NOP13, stronger effect = lower value 1.03 | S. cerevisiae deletion strains, locus YNL197C, strain WHI3, stronger effect = lower value 1.01 | S. cerevisiae deletion strains, locus YNL224C, strain SQS1, stronger effect = lower value 1.02 | [8] 1.02 | S. cerevisiae deletion strains, locus YOR083W, strain WHI5 (second series), stronger effect = lower value 0.994 | [9] 1.03 | [10] 1.01

CCc1cccc(CC)c1N(COC)C(=O)CCl
inactive: [1] 1 | S. cerevisiae deletion strains, locus YBR021W, strain FUR4, stronger effect = lower value 1.01 | S. cerevisiae deletion strains, locus YBR229C, strain ROT2, stronger effect = lower value 1.01 | S. cerevisiae deletion strains, locus YCL029C, strain bik1, stronger effect = lower value 1.02 | S. cerevisiae deletion strains, locus YDL035C, strain GPR1, stronger effect = lower value 1.02 | S. cerevisiae deletion strains, locus YDL074C, strain BRE1, stronger effect = lower value 1.03 | S. cerevisiae deletion strains, locus YDL101C, strain DUN1, stronger effect = lower value 1.01 | S. cerevisiae deletion strains, locus YDL134C, strain PPH21, stronger effect = lower value 1.01 | S. cerevisiae deletion strains, locus YDL185W, strain tfp1, stronger effect = lower value 1.02 | S. cerevisiae deletion strains, locus YDL192W, strain arf1, stronger effect = lower value 1.03 | S. cerevisiae deletion strains, locus YDR101C, strain arx1, stronger effect = lower value 1.02 | [2] 0.995 | S. cerevisiae deletion strains, locus YDR162C, strain NBP2, stronger effect = lower value 0.999 | S. cerevisiae deletion strains, locus YDR318W, strain mcm21, stronger effect = lower value 1.02 | S. cerevisiae deletion strains, locus YDR388W, stronger effect = lower value 1.02 | S. cerevisiae deletion strains, locus YDR502C, strain sam2, stronger effect = lower value 1.02 | S. cerevisiae deletion strains, locus YEL061C, strain CIN8, stronger effect = lower value 1 | S. cerevisiae deletion strains, locus YER110C, stronger effect = lower value 1.01 | S. cerevisiae deletion strains, locus YER155C, strain BEM2, stronger effect = lower value 1 | S. cerevisiae deletion strains, locus YER167W, strain BCK2, stronger effect = lower value 1 | S. cerevisiae deletion strains, locus YGL078C, strain dbp3, stronger effect = lower value 1.02 | S. cerevisiae deletion strains, locus YGL086W, strain mad1, stronger effect = lower value 0.999 | S. cerevisiae deletion strains, locus YGL248W, strain PDE1, stronger effect = lower value 1.01 | [3] 1.01 | S. cerevisiae deletion strains, locus YGR135W, strain pre9, stronger effect = lower value 1.02 | S. cerevisiae deletion strains, locus YGR229C, strain SMI1, stronger effect = lower value 1.02 | S. cerevisiae deletion strains, locus YGR252W, strain gcn5, stronger effect = lower value 1.05 | S. cerevisiae deletion strains, locus YHR030C, strain SLT2, stronger effect = lower value 1 | S. cerevisiae deletion strains, locus YHR079C, strain IRE1 (second series), stronger effect = lower value 1.02 | S. cerevisiae deletion strains, locus YHR094C, strain hxt1, stronger effect = lower value 1.02 | S. cerevisiae deletion strains, locus YHR129C, strain ARP1, stronger effect = lower value 1 | S. cerevisiae deletion strains, locus YHR200W, strain rpn10, stronger effect = lower value 1.02 | S. cerevisiae deletion strains, locus YIL066C, strain RNR3, stronger effect = lower value 1.01 | S. cerevisiae deletion strains, locus YIL073C, strain SPO22, stronger effect = lower value 1.11 | S. cerevisiae deletion strains, locus YIL125W, strain kgd1, stronger effect = lower value 1.01 | S. cerevisiae deletion strains, locus YIR030C, strain dcg1, stronger effect = lower value 1.03 | S. cerevisiae deletion strains, locus YJL095W, strain BCK1, stronger effect = lower value 1.02 | S. cerevisiae deletion strains, locus YJL134W, strain LCB3, stronger effect = lower value 1.01 | S. cerevisiae deletion strains, locus YJL168C, strain set2, stronger effect = lower value 1.03 | S. cerevisiae deletion strains, locus YJL187C, strain SWE1 (second series), stronger effect = lower value 1 | S. cerevisiae deletion strains, locus YJR043C, strain POL32, stronger effect = lower value 1.01 | [4] 1.01 | S. cerevisiae deletion strains, locus YKL009W, strain mrt4, stronger effect = lower value 1.05 | S. cerevisiae deletion strains, locus YKL068W, stronger effect = lower value 0.999 | S. cerevisiae deletion strains, locus YKL085W, strain MDH1 (second series), stronger effect = lower value 1.01 | S. cerevisiae deletion strains, locus YKL085W, strain MDH1, stronger effect = lower value 1.01 | S. cerevisiae deletion strains, locus YKL190W, strain CNB1, stronger effect = lower value 0.992 | S. cerevisiae deletion strains, locus YKR001C, strain vps1, stronger effect = lower value 1.04 | S. cerevisiae deletion strains, locus YLR039C, strain RIC1, stronger effect = lower value 1 | S. cerevisiae deletion strains, locus YLR058C, strain SHM2, stronger effect = lower value 1.01 | S. cerevisiae deletion strains, locus YLR102C, strain apc9, stronger effect = lower value 1.03 | S. cerevisiae deletion strains, locus YLR262C, strain YPT6, stronger effect = lower value 1.02 | S. cerevisiae deletion strains, locus YLR268W, strain sec22, stronger effect = lower value 1.02 | S. cerevisiae deletion strains, locus YLR330W, strain CHS5, stronger effect = lower value 1.01 | S. cerevisiae deletion strains, locus YLR342W, strain FKS1 (second series), stronger effect = lower value 1 | S. cerevisiae deletion strains, locus YLR371W, strain rom2, stronger effect = lower value 1.02 | S. cerevisiae deletion strains, locus YLR418C, strain cdc73, stronger effect = lower value 1.05 | S. cerevisiae deletion strains, locus YML016C, strain PPZ1, stronger effect = lower value 1 | S. cerevisiae deletion strains, locus YML032C, strain rad52, stronger effect = lower value 1.03 | S. cerevisiae deletion strains, locus YML124C, strain tub3, stronger effect = lower value 1.01 | S. cerevisiae deletion strains, locus YMR078C, strain ctf18, stronger effect = lower value 1.02 | S. cerevisiae deletion strains, locus YMR223W, strain ubp8, stronger effect = lower value 1.02 | S. cerevisiae deletion strains, locus YMR263W, strain SAP30, stronger effect = lower value 0.997 | [5] 1.01 | S. cerevisiae deletion strains, locus YNL067W, strain RPL9B, stronger effect = lower value 1 | [6] 1.01 | [7] 1 | S. cerevisiae deletion strains, locus YNL233W, strain BNI4, stronger effect = lower value 1.01 | S. cerevisiae deletion strains, locus YNL250W, strain rad50, stronger effect = lower value 1.02 | S. cerevisiae deletion strains, locus YNL271C, strain bni1, stronger effect = lower value 1.03 | S. cerevisiae deletion strains, locus YNL298W, strain CLA4, stronger effect = lower value 1.03 | S. cerevisiae deletion strains, locus YNL307C, strain MCK1, stronger effect = lower value 1.03 | [8] 1 | S. cerevisiae deletion strains, locus YNR052C, strain pop2, stronger effect = lower value 1.03 | S. cerevisiae deletion strains, locus YOL006C, strain TOP1, stronger effect = lower value 1.05 | S. cerevisiae deletion strains, locus YOL012C, strain htz1 1.33 | S. cerevisiae deletion strains, locus YOL147C, strain pex11, stronger effect = lower value 1.02 | S. cerevisiae deletion strains, locus YOR061W, strain CKA2, stronger effect = lower value 0.999 | S. cerevisiae deletion strains, locus YOR069W, strain VPS5, stronger effect = lower value 0.999 | S. cerevisiae deletion strains, locus YOR136W, strain idh2, stronger effect = lower value 1.02 | S. cerevisiae deletion strains, locus YOR144C, strain elg1, stronger effect = lower value 1.02 | S. cerevisiae deletion strains, locus YOR184W, strain ser1, stronger effect = lower value 1.04 | S. cerevisiae deletion strains, locus YOR316C, strain cot1, stronger effect = lower value 1.03 | [9] 1.02 | [10] 1.01 | S. cerevisiae deletion strains, locus YPR119W, strain clb2, stronger effect = lower value 1.02 | S. cerevisiae deletion strains, locus YPR141C, strain kar3, stronger effect = lower value 1.03 | S. cerevisiae deletion strains, locus YPR163C, strain tif3, stronger effect = lower value 1.03 | S. cerevisiae deletion strains, locus YPR167C, strain met16, stronger effect = lower value 1.02 | S. cerevisiae deletion strains, strain wtn01, stronger effect = lower value 1.01 | S. cerevisiae strains, strain wild type, stronger effect = lower value 1
